Values without a mark were called inactive. Activity calls are given as the source filed them.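 Rule for the calls: active = EC50 at or below 10 µM; inactive = EC50 above 10 µM.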

The experiment is described as follows: fluorescence interference artefacts, compound only, dose response, artefact control for cardiac thin filament activator project, biochemical, no RTF in test wells (AID 504697).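 Note: emission near 535 nm under roughly 485 nm excitation as for IANBD.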 As to conditions: compound-only fluorescence in RTF assay buffer with Ca2+ (no RTF in test wells), artifact counterscreen.
One may read the EC50 as the concentration at which the effect is half-maximal. For `Cc1ccnc2nc(C(=O)OCC(=O)NCCc3ccccc3)nn12`, the EC50 was above 71.5 µM.

As to `Cn1ncc2c(O/N=C(\N)c3ccc(C(F)(F)F)cc3)ncnc21`, the EC50 is above 71.5 µM.

For the compound `CC(COC(=O)c1ccccc1)(COC(=O)c1ccccc1)/[N+]([O-])=C/c1ccccc1`, the EC50 is above 71.5 µM.

For the compound `O=C(Nc1ccc(Cl)c(Cl)c1)Nc1ccc([N+](=O)[O-])cn1`, the EC50 was above 71.5 µM.

For `Cc1ccc(C)c(N2CCN(C(=O)CN3C(=S)NC(C)(C)CC3C)CC2)c1` (stereo unspecified), the EC50 is above 71.5 µM.

In the case of `CCC(C(=O)O)N1C(=O)/C(=C/c2cccn2C)SC1=S` (stereo unspecified), the EC50 is 35.3 µM.

On to `O=C(CSc1nc2ncc(Br)cc2[nH]1)c1cccc([N+](=O)[O-])c1`, for which the EC50 was above 71.5 µM.

For `CN(C)NC(=O)c1ccc([N+](=O)[O-])s1`, the EC50 was above 71.4 µM.

As to `Cc1cc(S(=O)(=O)N2CCCC(C(=O)Nc3ccc(C(=O)O)cc3)C2)ccc1Cl` (stereo unspecified), the EC50 was above 71.5 µM.

For the compound `CN1C(=O)/C(=C/C=C2\SCCN2C)OC1=S`, the EC50 was 15.9 µM.

Turning to `Cc1ccc(N2C3=C(C(=O)CC(C)(C)C3)C(c3cn(C)nc3C)C3=C2CC(C)(C)CC3=O)cc1`, the EC50 is 17.1 µM.

For the compound `CCOC(=O)c1sc2nc(C)nc(SCC(=O)NC3CCS(=O)(=O)C3)c2c1C` (stereo unspecified), the EC50 is above 71.5 µM.

With `CC(=O)/C(C=Nc1noc(C)c1Br)=C(\C)O`, the EC50 was above 71.6 µM.

For `CCN(CC)CCN1C(=O)c2cccc3cc(N)cc(c23)C1=O`, the EC50 is 49.2 µM.

For `COc1ccccc1C(=O)Oc1ccc2c(c1)O/C(=C\c1ccncc1)C2=O`, the EC50 was 30.9 µM.

As for `O=C(O)c1ccccc1CSc1nnnn1-c1ccccc1`, the EC50 is above 71.5 µM.

Regarding `COc1ccc(C(=O)Nn2cnc3scc(-c4cccs4)c3c2=O)c(O)c1`, the EC50 is above 71.5 µM.

On to `COc1ccc(CNC(=O)c2sc(=S)n(-c3ccccc3)c2N)cc1`, for which the EC50 was above 71.5 µM.

`COc1cc(/C=C(\C#N)c2nc3ccccc3[nH]2)cc(OC)c1O`: the EC50 was 11.1 µM.

As for `NC(=O)NC(=O)COC(=O)c1cccc(NS(=O)(=O)/C=C/c2ccccc2)c1`, the EC50 was above 71.5 µM.

Regarding `COc1ccc(OC)c(/C=C2\N=C(c3ccccc3)OC2=O)c1`, the EC50 is 1.71 µM (active).

For the compound `COc1ccc2nc(-c3ccccn3)[nH]c2c1`, the EC50 was above 71.5 µM.

With `S=C(Nc1cc(Cl)ccc1Oc1ccccc1)N1CCN(c2ccccn2)CC1`, the EC50 was above 71.4 µM.

In the case of `COc1ccc2ccccc2c1C(O)c1nccn1C` (stereo unspecified), the EC50 is 10.7 µM.

`CC(=O)N(C)c1ccc(C(O)(C(F)(F)F)C(F)(F)F)cc1`: the EC50 is above 71.5 µM.

`CCOC(=O)c1cc2n(c1N)-c1ccccc1C2=O`: the EC50 was 62.6 µM.

On to `CCN(CC)C(=S)SCC(=O)c1c(C)[nH]c2ccccc12`, for which the EC50 is above 71.5 µM.

Take `CC(=O)N1CCc2c(sc(NC(=O)C3CCCN3S(=O)(=O)c3cccs3)c2C(N)=O)C1` (stereo unspecified): the EC50 was 42.6 µM.

`O=C(NCc1nnc(SCC(=O)N2CCCCCC2)o1)c1ccco1`: the EC50 was above 71.5 µM.

On to `CCOc1cc(/C=C2\N=C(SC(C)C(N)=O)N(c3ccc(OC(F)F)cc3)C2=O)ccc1O` (stereo unspecified), for which the EC50 is 23.3 µM.

`O=c1[nH][nH]c(C(F)(F)F)c1C=Nc1cccc(Cl)c1`: the EC50 was above 71.5 µM.

In the case of `CN(N=Nc1ccc([N+](=O)[O-])cc1)c1ccccc1`, the EC50 was 8.06 µM (active).

Turning to `O=C(O)c1ccc(NC(=S)NC(=O)c2ccc(-c3ccccc3)cc2)cc1`, the EC50 was above 71.5 µM.

In the case of `O=C(CSC1=NS(=O)(=O)c2ccccc2N1)N1CCCCC1`, the EC50 was above 71.5 µM.

Take `O=C(Nc1ccccc1)NC1CS(=O)(=O)CC1O` (stereo unspecified): the EC50 is above 71.5 µM.

As for `CC1(C)CC(=O)C(C=Nc2cc(C(=O)c3ccccc3)ccc2N)=C(O)C1`, the EC50 is above 71.5 µM.

These data come from PubChem BioAssay AID504697 (The Scripps Research Institute Molecular Screening Center, 2011).
